An excerpt weighted towards active compounds, which were near 0.9% of everything screened.
SRC2 TRFRET art = TR-FRET signal artefacts, primary screen, artefact control for PPARgamma SRC-2 agonist project, biochemical | 200,000 tested, 0.4% active | TR-FRET artefact counter-screen; active compounds read high | AID 1049, 2008 | TR-FRET ratio at 8 µM
SRC3 TRFRET art = TR-FRET detection interference compounds, artefact control for PPARgamma SRC-3 recruitment agonists, biochemical, TR-FRET ratio | TR-FRET artefact counter-screen, PPARgamma/SRC-3 format; active compounds read high | TR-FRET ratio at 8 µM | 99,000 tested, 0.39% active
SRC1 TRFRET art = TR-FRET detection interference compounds, primary screen, artefact control for PPARgamma SRC-1 recruitment agonists, biochemical, TR-FRET emission ratio. TR-FRET detection artefact counter-screen; active compounds read high. TR-FRET ratio at 8 µM. AID 1051, 2008. 99,000 tested, 0.34% active; in the data active means TR-FRET ratio above about 2300
PPARg SRC1 recr = PPARgamma agonists recruiting SRC-1 coactivator, primary screen, biochemical. PPARgamma-SRC-1 coactivator recruitment biochemical assay. AID 631, 2007. activation, % at 8 µM. Peroxisome proliferator-activated receptor gamma (Homo sapiens), P37231. 200,000 tested, 0.41% active; in the data active means activation above about 19%;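 further: 0% = DMSO and 100% = reference agonist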
Target sequence (P37231 whole entry, looked up): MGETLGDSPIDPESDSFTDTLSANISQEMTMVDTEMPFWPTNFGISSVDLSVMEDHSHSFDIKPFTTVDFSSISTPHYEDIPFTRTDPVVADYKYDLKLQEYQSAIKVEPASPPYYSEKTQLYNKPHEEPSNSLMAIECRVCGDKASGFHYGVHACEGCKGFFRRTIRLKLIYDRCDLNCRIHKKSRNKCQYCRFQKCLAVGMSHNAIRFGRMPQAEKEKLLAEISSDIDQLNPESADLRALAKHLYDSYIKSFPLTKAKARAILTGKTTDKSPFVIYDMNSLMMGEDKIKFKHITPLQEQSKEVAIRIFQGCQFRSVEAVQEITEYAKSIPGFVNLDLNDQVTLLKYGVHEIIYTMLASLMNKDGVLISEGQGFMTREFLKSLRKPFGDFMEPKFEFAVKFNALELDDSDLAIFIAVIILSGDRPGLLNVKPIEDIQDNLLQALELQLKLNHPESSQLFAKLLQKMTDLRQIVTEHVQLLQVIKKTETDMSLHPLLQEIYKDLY
PPARg SRC3 recr = PPARgamma agonists recruiting SRC-3 coactivator, primary screen, biochemical | biochemical PPARgamma/SRC-3 coactivator recruitment assay | Peroxisome proliferator-activated receptor gamma (Homo sapiens), P37231 | AID 731, 2007 | 200,000 tested, 0.26% active | activation, % at 8 µM; in the data active means activation above about 23%;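 further: 0% = DMSO and 100% = reference agonist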
PPARg SRC-2 ag = agonists of PPARg-SRC-2 recruitment, primary screen, biochemical, HTS; 200,000 tested, 0.34% active; PPARgamma LBD-SRC-2 recruitment; activation, % at 8 µM; Peroxisome proliferator-activated receptor gamma (Homo sapiens), P37231; in the data active means activation above about 22%;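 further: 0% = vehicle and 100% = reference agonist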
* = called active by the depositor. Unless noted, no stated cut-off is given here; in the data, active means TR-FRET ratio above about 2000; inactive means the rest.

Results for CCOC(=O)c1cc(C(=O)c2ccccc2O)cn2c(=O)c3c(C)c(C)sc3nc12 ?
SRC2 TRFRET art: 1571; SRC3 TRFRET art: 1583; SRC1 TRFRET art: 1814; PPARg SRC1 recr: -10.9; PPARg SRC3 recr: -0.4; PPARg SRC-2 ag: 0.5

Results for Cc1nnc(SCc2ccccc2)n1N ?
SRC2 TRFRET art: 1367; SRC3 TRFRET art: 1541; SRC1 TRFRET art: 2275; PPARg SRC1 recr: 21.8*; PPARg SRC3 recr: -9.3; PPARg SRC-2 ag: 3.0

Results for CN1/C(=C\C(=O)COC(=O)Cn2nnc(-c3ccccc3)n2)C(C)(C)c2ccccc21 ?
SRC2 TRFRET art: 2474*; PPARg SRC1 recr: 10.4; PPARg SRC3 recr: 5.1; PPARg SRC-2 ag: 9.0

Results for O=C(CSc1nnc(-c2ccc(F)cc2)c2ccccc12)Nc1cccc(Cl)c1 ?
SRC2 TRFRET art: 2527*; SRC3 TRFRET art: 3308*; SRC1 TRFRET art: 2670*; PPARg SRC1 recr: 3.5; PPARg SRC3 recr: 5.3; PPARg SRC-2 ag: 3.6

Results for Cn1nnnc1SCC(=O)Nc1cc(S(=O)(=O)N2CCCC2)ccc1Cl ?
SRC2 TRFRET art: 1756; SRC3 TRFRET art: 1595; SRC1 TRFRET art: 1762; PPARg SRC1 recr: 3.1; PPARg SRC3 recr: 1.1; PPARg SRC-2 ag: 15.3

What do the screens show for `C=CCn1c(=S)[nH]c2sccc2c1=O`?
SRC2 TRFRET art: 1612; SRC3 TRFRET art: 1503; SRC1 TRFRET art: 1985; PPARg SRC1 recr: 6.7; PPARg SRC3 recr: 0.3; PPARg SRC-2 ag: 8.8

What do the screens show for `Cc1cc2ccccc2n1CCNC(=O)c1ccc(S(=O)(=O)N2CCOCC2)cc1`?
SRC2 TRFRET art: 1798; SRC3 TRFRET art: 2905*; SRC1 TRFRET art: 2656*; PPARg SRC1 recr: 0.1; PPARg SRC3 recr: 3.2; PPARg SRC-2 ag: 3.5

How did Cn1c(CNC(=O)c2ccccc2F)nnc1SCc1nc2ccccc2c(=O)[nH]1 do in these assays?
SRC2 TRFRET art: 1560; SRC3 TRFRET art: 1558; SRC1 TRFRET art: 1481; PPARg SRC1 recr: 1.9; PPARg SRC3 recr: -3.3; PPARg SRC-2 ag: 0.7

Results for CC(=O)NC1=NC(=O)/C(=C/c2cc(C)n(-c3ccc(NC(C)=O)cc3)c2C)S1 ?
SRC2 TRFRET art: 1615; SRC3 TRFRET art: 2601*; SRC1 TRFRET art: 1777; PPARg SRC1 recr: 2.9; PPARg SRC3 recr: 24.1*; PPARg SRC-2 ag: 4.6

What do the screens show for `O=c1c2ccccc2nc(-c2ccccc2)n1CCCN1CCOCC1`?
SRC2 TRFRET art: 1680; PPARg SRC1 recr: 18.8*; PPARg SRC3 recr: 5.4; PPARg SRC-2 ag: 1.9

What do the screens show for `CCOC(=O)c1c(-c2ccccc2)csc1NC(=O)c1ccc(S(=O)(=O)N2CC(C)OC(C)C2)cc1` (stereo not drawn)?
SRC2 TRFRET art: 1345; PPARg SRC1 recr: -3.0; PPARg SRC3 recr: -1.3; PPARg SRC-2 ag: -6.1

How did CCOC(=O)C1=C(C)OC(N)=C(C#N)C1c1ccc(C)s1 (stereo not drawn) do in these assays?
SRC2 TRFRET art: 1649; SRC3 TRFRET art: 1418; SRC1 TRFRET art: 1678; PPARg SRC1 recr: 5.6; PPARg SRC3 recr: -2.3; PPARg SRC-2 ag: 5.7

Results for Cc1cc(C)c2nc(SCC(=O)N3CC(=O)Nc4ccccc43)c(C#N)cc2c1 ?
SRC2 TRFRET art: 3300*; PPARg SRC1 recr: -4.2; PPARg SRC3 recr: -1.8; PPARg SRC-2 ag: 11.8

How did Cc1cccc(N2C(=O)CC(Sc3nc(C)cc(C)n3)C2=O)c1 (stereo not drawn) do in these assays?
SRC2 TRFRET art: 1638; PPARg SRC1 recr: -4.9; PPARg SRC3 recr: 2.3; PPARg SRC-2 ag: 5.6

How did c1ccc(CSc2ncnc3c2oc2ccccc23)cc1 do in these assays?
SRC2 TRFRET art: 2898*; PPARg SRC1 recr: 59.3*; PPARg SRC3 recr: 84.4*; PPARg SRC-2 ag: 62.0*

What do the screens show for `Cc1cccc(C(C)C)c1NC(=O)c1ccc(COc2ccc3c(C)cc(=O)oc3c2)cc1`?
SRC2 TRFRET art: 2255*; SRC3 TRFRET art: 2221*; SRC1 TRFRET art: 2539*; PPARg SRC1 recr: 14.4; PPARg SRC3 recr: 10.5; PPARg SRC-2 ag: 19.4

What do the screens show for `Cc1ccccc1C(=O)c1cccn1CC(=O)NCCC1=CCCCC1`?
SRC2 TRFRET art: 1513; SRC3 TRFRET art: 1388; SRC1 TRFRET art: 2753*; PPARg SRC1 recr: 7.5; PPARg SRC3 recr: 2.2; PPARg SRC-2 ag: -3.5

Results for Cc1ccc(NC(=O)c2sc3nc(C)nc(N4CCN(c5ccccn5)CC4)c3c2C)c(C)c1 ?
SRC2 TRFRET art: 2163*; SRC3 TRFRET art: 2659*; SRC1 TRFRET art: 3496*; PPARg SRC1 recr: 4.3; PPARg SRC3 recr: -2.2; PPARg SRC-2 ag: -3.5

What do the screens show for `CCCCNC(=O)CSc1nc2ccccc2n1S(=O)(=O)c1ccc(Br)cc1`?
SRC2 TRFRET art: 1974*; SRC3 TRFRET art: 1649; SRC1 TRFRET art: 1765; PPARg SRC1 recr: 5.0; PPARg SRC3 recr: -1.8; PPARg SRC-2 ag: 11.4

What do the screens show for `Cc1c(C(=O)Nc2nccs2)sc2nc(-c3cccs3)cc(C(F)(F)F)c12`?
SRC2 TRFRET art: 2020*; PPARg SRC1 recr: 5.1; PPARg SRC3 recr: 7.0; PPARg SRC-2 ag: 15.2

How did c1coc(-c2nnc3sc(Cc4cccs4)nn23)c1 do in these assays?
SRC2 TRFRET art: 1707; PPARg SRC1 recr: 5.0; PPARg SRC3 recr: -0.2; PPARg SRC-2 ag: 5.7

How did COC(=O)c1nn(-c2ccc(Cl)cc2)c(=O)cc1Sc1ccccn1 do in these assays?
SRC2 TRFRET art: 1519; PPARg SRC1 recr: 5.2; PPARg SRC3 recr: -4.2; PPARg SRC-2 ag: 8.6

How did COC(=O)Cc1c(C)c2ccc(OC(=O)c3ccccc3)cc2oc1=O do in these assays?
SRC2 TRFRET art: 1583; PPARg SRC1 recr: 4.0; PPARg SRC3 recr: 1.0; PPARg SRC-2 ag: 9.7

What do the screens show for `C/C(=N\N=C1\NC(=O)CC(C(=O)O)S1)c1ccc(F)cc1` (stereo not drawn)?
SRC2 TRFRET art: 1531; SRC3 TRFRET art: 1450; SRC1 TRFRET art: 2658*; PPARg SRC1 recr: 15.9; PPARg SRC3 recr: 2.5; PPARg SRC-2 ag: -5.9

How did Cc1ccc2cc(C#N)c(NCc3ccccc3)nc2c1 do in these assays?
SRC2 TRFRET art: 1722; SRC3 TRFRET art: 2317*; SRC1 TRFRET art: 2504*; PPARg SRC1 recr: 18.8; PPARg SRC3 recr: 17.9; PPARg SRC-2 ag: 17.1

How did O=C(NCc1ccco1)c1cc(-c2ccncc2)nc2ccccc12 do in these assays?
SRC2 TRFRET art: 1597; PPARg SRC1 recr: 0.8; PPARg SRC3 recr: 2.2; PPARg SRC-2 ag: 0.3

Results for O=C(NCc1ccccn1)c1cc(-c2ccc(-c3ccccc3)cc2)nc2ccccc12 ?
SRC2 TRFRET art: 1653; SRC3 TRFRET art: 2387*; SRC1 TRFRET art: 1888; PPARg SRC1 recr: 2.5; PPARg SRC3 recr: -1.2; PPARg SRC-2 ag: 0.8

How did O=C(Nn1c(O)c(C=C2N=c3ccccc3=N2)sc1=S)c1ccc(Cl)cc1 do in these assays?
SRC2 TRFRET art: 1686; PPARg SRC1 recr: 3.5; PPARg SRC3 recr: -0.2; PPARg SRC-2 ag: -4.5

What do the screens show for `CCOC(=O)c1[nH]c2ccc(C)cc2c1N`?
SRC2 TRFRET art: 1458; SRC3 TRFRET art: 1835; SRC1 TRFRET art: 2128; PPARg SRC1 recr: 3.3; PPARg SRC3 recr: 5.8; PPARg SRC-2 ag: 10.5

Screening results as filed in PubChem BioAssay.
